Shown are actives, neighbours in structure and some others; about 1.9% of the full set was active somewhere.
Hsp90 Hop PPI: changes Hsp90-Hop TPR2A binding signal, up or down; AlphaScreen TPR2A-His6 binding biotin-Hsp90 C-terminal peptide; Potency, µM (series often up to 57 µM); actives 0.44% (n = 71,000); AID 595; active = well fitted curve in either direction with a large enough effect; inconclusive = small, poorly fitted or top-dose-only effect, or another doubt
TsaE inh: displaces an ADP probe from E. coli YjeE (TsaE); P0AF67; purified YjeE enzyme, qHTS inhibition assay; Potency, µM; actives 0.05% (n = 71,000)
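Fluorescence polarization of a BODIPY Texas Red–ADP probe (2 uM) bound to purified YjeE (10 uM) was read after 15 min room-temperature incubation with compounds. Loss of polarization marks inhibitors; ADP serves as titrated control.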
BRCT PPI green: BRCA1 BRCT-phosphoprotein interaction inhibition; actives 0.05% (n = 75,000); AID 875; BRCA1 BRCT-phosphopeptide binding, green fluorescence polarization; Potency, µM (top dose mostly 76.9 µM), hits mostly inhibitors
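Fluorescence polarization: His-tagged BRCT (~35 kDa BRCA1 C-terminus, 250 nM) bound to 100 nM fluorescein-labeled phosphorylated 10-aa BACH1 peptide, pH 7.3 phosphate buffer with DTT and Tween 20. Compounds incubated 12 min at room temperature; inhibition read as lowered polarization.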
BRCT inh red: inhibitors of human BRCA1 BRCT-phosphoprotein interaction (red fluorophore) | P38398 | Potency, µM (series often up to 76.9 µM), hits mostly inhibitors | BRCT-phosphopeptide binding, red fluorescence polarization | AID 892 | actives 0.03% (n = 75,000)
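Fluorescence polarization: 100 nM His-tagged BRCA1 BRCT with 100 nM TAMRA-labelled phospho-BACH1 decapeptide, phosphate buffer pH 7.3 with 150 mM NaCl, DTT, 0.01% Tween 20; 12 min RT. Binding inhibition seen as FP decrease.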
15-hLO inh: inhibitors of human 15-lipoxygenase (ALOX15) | AID 887 | actives 1.4% (n = 74,000) | Potency, µM (titrated, usually from 57.1 µM), most hits filed as inhibitors | P16050 | purified 15hLO-1, xylenol orange hydroperoxide absorbance; note: nearly all actives have a fitted effect of over 55% in size
Target sequence (P16050 whole entry, looked up): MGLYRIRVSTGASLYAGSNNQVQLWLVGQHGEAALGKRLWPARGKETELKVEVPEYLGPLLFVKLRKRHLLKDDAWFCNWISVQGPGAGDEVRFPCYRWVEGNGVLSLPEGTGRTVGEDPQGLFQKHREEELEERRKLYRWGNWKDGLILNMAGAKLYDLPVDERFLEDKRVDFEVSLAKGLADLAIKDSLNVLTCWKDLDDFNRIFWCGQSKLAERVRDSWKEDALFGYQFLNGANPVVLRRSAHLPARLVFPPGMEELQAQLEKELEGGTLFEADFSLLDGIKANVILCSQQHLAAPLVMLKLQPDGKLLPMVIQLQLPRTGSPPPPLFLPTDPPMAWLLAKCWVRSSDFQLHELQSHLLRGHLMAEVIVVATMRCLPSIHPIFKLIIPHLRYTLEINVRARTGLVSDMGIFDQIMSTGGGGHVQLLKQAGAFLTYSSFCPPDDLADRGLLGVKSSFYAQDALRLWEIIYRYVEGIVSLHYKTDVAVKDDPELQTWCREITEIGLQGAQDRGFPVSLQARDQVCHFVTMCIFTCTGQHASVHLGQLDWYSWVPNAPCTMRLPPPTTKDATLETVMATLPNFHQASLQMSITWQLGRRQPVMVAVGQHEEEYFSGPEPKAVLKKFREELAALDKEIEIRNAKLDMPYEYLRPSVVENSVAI
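Compounds were preincubated 15 min at room temperature with 40 nM purified human enzyme (25 mM Hepes pH 7.5, 0.01% Triton X-100); 50 uM arachidonic acid reacted 6 min. Fe-xylenol orange detection, 30 min, absorbance ratio 573/405 nm.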
Pol III holo inh: DNA polymerase III holoenzyme inhibition | reconstituted DNA polymerase III holoenzyme replication, biochemical | Potency, µM (doses to about 57.1 µM) | actives 0.25% (n = 71,000) | AID 603
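Reconstituted *E. coli* holoenzyme (0.35 nM Pol III, 1 nM beta, 154 nM SSB, 2 nM primase) was preincubated with compound for 15 min at RT. Synthesis on 1.4 nM ssM13Gori ran 35 min, then was stopped with PicoGreen/EDTA and read as dsDNA fluorescence.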
Of the large screens only hits and unclear results are named; the others gave an inactive call. Unless noted, calls come from the whole dose curve; as a rule, active = well fitted curve in the direction sought with a large enough effect; inconclusive = small, poorly fitted or top-dose-only effect, or another doubt; inactive = no such curve, though single readings can be large; an effect the other way counts as inactive or inconclusive.

Cn1c(=O)c2[nH]c(CS(=O)(=O)Cc3nc4c([nH]3)c(=O)n(C)c(=O)n4C)nc2n(C)c1=O	none
CN1CCN(Cc2ccc(OCc3ccccc3)cc2)CC1	none
CC1=NNC(=S)NCCCN2CCN(CCCNC(=S)NN=C(C)C=NNC(=S)NCCCN3CCN(CCCNC(=S)NN=C1)CC3)CC2	Hsp90 Hop PPI 4µM
CCCS(=O)(=O)c1c(S(=O)(=O)CCC)c2c(N)cccn2c1C(=O)c1ccc(F)cc1	15-hLO inh 10µM
Cc1nnc(N2CCN(Cc3ccccc3)CC2)[nH]c1=O	none
COc1ccccc1NC(=O)N(Cc1ccco1)Cc1cc2cc(C)cc(C)c2[nH]c1=O	15-hLO inh 10µM
O=c1cc(-c2ccccc2)oc2cc(O)cc(O)c12	none
COc1ccccc1N1C(=O)CC(Nc2ccc(N3CCOCC3)cc2)C1=O (configuration not stated)	15-hLO inh 13µM
O=C(O)COCCN1CCN([C@@H](c2ccccc2)c2ccc(Cl)cc2)CC1	none
O=C(c1ccccc1)[C@H](Nc1ccc2ccccc2c1)c1ccccc1	none
CCOc1ccccc1N1C(=O)CC(Nc2ccc(N3CCOCC3)cc2)C1=O (configuration not stated)	15-hLO inh inconclusive
O=C(O)CCN=C1CCCc2ccccc2N1	none
c1ccc(-c2ccc(-c3ccc(C4=NCCN4)cc3)o2)cc1	none
Cc1ccc(S(=O)(=O)CCc2nnc(NC(=O)c3cnccn3)s2)cc1	none
COc1cc2c(cc1O)CC[C@@H]1[C@@H]2CC[C@@]2(C)[C@H](O)CC[C@H]12	none
Nc1ncnc2nc[nH]c12.Nc1ncnc2nc[nH]c12.[Cl][Pt]([Cl])([Cl])[Cl]	Pol III holo inh 2.5µM (no result: BRCT PPI green, BRCT inh red, 15-hLO inh)
CN(C)/C=C1\C(=O)c2ccc(N(C)C)nc2CC1c1ccccc1 (configuration not stated)	15-hLO inh 5µM
c1ccc2cc(NCNc3ccc4ccccc4c3)ccc2c1	Hsp90 Hop PPI inconclusive
COC(=O)c1ccc(O)c(Sc2cc(C(=O)OC)ccc2O)c1	15-hLO inh 16µM
Cc1ccc2[nH]c(=S)cc(C)c2c1	15-hLO inh 3.2µM
COc1cc(CNc2ccc3[nH]c(=O)[nH]c3c2)ccc1OCC(=O)NC(C)(C)C	15-hLO inh 25µM
COc1ncc2nc(CCc3ccccc3)c(=O)n(-c3ccccc3)c2n1	none
COC(=O)[C@@H](NC(=O)c1cc(-c2ccccc2)nc2ccccc12)c1ccccc1	none (no result: BRCT PPI green, BRCT inh red, 15-hLO inh)
Fc1ccc(CNc2nc(-c3ccco3)cc(C(F)(F)F)n2)cc1	Hsp90 Hop PPI inconclusive, 15-hLO inh 25µM
CC(C)(CC(=O)Nc1ccccc1)C(=O)O	none
Nc1cc2c(nc3c4ccccc4c(N)cc3[n+]2-c2cccc3ccccc23)c2ccccc12 (tested in a mixture with another compound)	Hsp90 Hop PPI 2.5µM, TsaE inh inconclusive
O=C(Nc1ccc(C(=O)Nc2ccc(C(=O)Nc3ccc(S(=O)(=O)O)c4cc(S(=O)(=O)O)cc(S(=O)(=O)O)c34)cc2)cc1)Nc1ccc(C(=O)Nc2ccc(C(=O)Nc3ccc(S(=O)(=O)O)c4cc(S(=O)(=O)O)cc(S(=O)(=O)O)c34)cc2)cc1	Hsp90 Hop PPI inconclusive, 15-hLO inh inconclusive, Pol III holo inh 32µM
COc1ccc(OCCC(=O)OCC(=O)NCc2ccco2)cc1	15-hLO inh 13µM
O=c1c(-c2ccc3c(c2)OCCO3)coc2cc(O)cc(O)c12	15-hLO inh 16µM
N#Cc1cccc(-c2nc3cnc(N4CCOCC4)nc3n(C[C@H]3CCCO3)c2=O)c1	none
NCCNCCNCCN	Hsp90 Hop PPI 6.3µM
O=C(OC1Cc2c(O)cc(O)cc2OC1c1cc(O)c(O)c(O)c1-c1c(C2Oc3cc(O)cc(O)c3CC2O)cc(O)c(O)c1O)c1cc(O)c(O)c(O)c1 (configuration not stated)	15-hLO inh inconclusive (no result: Hsp90 Hop PPI, TsaE inh, Pol III holo inh)
O=C(O)[C@@H](c1ccccc1)N1Cc2ccccc2C1=O	15-hLO inh 7.9µM
N#CC1=C(N)SC(N)=C(C#N)C1c1ccnc2ccccc12	Hsp90 Hop PPI inconclusive, 15-hLO inh 4µM
O=C(Oc1ccccc1)n1c(=O)oc2ccc(Cl)cc21	none (no result: Hsp90 Hop PPI, TsaE inh, Pol III holo inh)
COC(c1ccccc1Br)C(C)/C=C/CCO (configuration not stated)	15-hLO inh 1.6µM (no result: Hsp90 Hop PPI, TsaE inh, Pol III holo inh)
Cn1c(C[C@@H](O)c2nc3ccccc3n2C)nc2ccccc21	none
Cc1ccc(CNC(=O)c2cccc(OCc3c(C)noc3C)c2)cc1	none
C=C(C)CC1Nc2ccccc2NC1CC(=C)C (configuration not stated)	Hsp90 Hop PPI inconclusive, 15-hLO inh 20µM
Oc1cc(O)c2c(c1)O[C@@H](c1ccc(O)c(O)c1)[C@H](O[C@@]1(c3cc(O)c(O)c(O)c3)Oc3cc(O)cc(O)c3[C@H](O)[C@@H]1O)C2	Hsp90 Hop PPI inconclusive, 15-hLO inh 1µM, Pol III holo inh 1µM
O=C(COC(=O)c1ccccc1)NCc1ccco1	none
NC(Cc1ccc(O)c(O)c1)C(=O)O (configuration not stated)	15-hLO inh 4µM (no result: Hsp90 Hop PPI, TsaE inh, Pol III holo inh)
Nc1nc2sc3c(c2cc1C(=O)N1CCOCC1)CCCC3	15-hLO inh 3.2µM
Cc1ccc2c(c1)-c1cc(C)nn1C(c1sccc1C)N2 (configuration not stated)	Hsp90 Hop PPI 25µM, 15-hLO inh inconclusive
O=C(/C=C/c1ccc(O)c(O)c1)OC1C[C@](O)(C(=O)O)C[C@@H](O)[C@H]1O (some centres not stated)	none
O=c1c2ccccc2oc2cc(O)c([C@@H]3COC[C@@H](CO)[C@@H](O)[C@@H](O)[C@H]3O)c(O)c12	none (no result: BRCT PPI green, BRCT inh red, 15-hLO inh)
Nc1ncnc2c1nc(Sc1ccc(Cl)cc1)n2[C@@H]1O[C@H]2COP(=O)(O)O[C@@H]2[C@H]1O	none
CCN1CCCC1CNC(=O)c1ccc(Cc2nc3ccccc3[nH]2)cc1 (configuration not stated)	none (no result: Hsp90 Hop PPI, TsaE inh, Pol III holo inh)
CS(=O)(=O)N(CC(=O)O)c1ccccc1	none (no result: Hsp90 Hop PPI, TsaE inh, Pol III holo inh)
O=C(c1cc2c(s1)CCCC2)N1CCN(Cc2ccc3c(c2)OCO3)CC1	none
Cc1cc(=O)n2nc(-c3ccccc3)sc2n1	none
